The text below walks through data of PubChem BioAssay (EPA / NIEHS).

Records with an inconclusive call do not appear. Active and inactive are the calls of the source. How the source made its calls: active means hit-call score of the fitted dose curve at least 0.9, where 1 is the maximum; inconclusive means response in the unintended direction; inactive means score below 0.9.

The target in this assay is Estrogen receptor (Homo sapiens) (UniProt P03372). Briefly: CCTE_Deisenroth_AIME_384WELL_LUC_Active: CCTE's 384-well Estrogen Receptor Transactivation Assay with AIME metabolic competence (ERTA luciferase; metabolism positive), Deisenroth Lab (AID 2284030). As to the method: CCTE_Deisenroth_AIME_384WELL (AIME metabolism assay) is a cell-based, single-readout assay that uses VM7Luc4E2, a human mammary gland/breast cell line, with measurements taken at 24 hour after chemical dosing in a 384-well plate.CCTE_Deisenroth_AIME_384WELL_LUC_Active is one of four assay components measured or calculated from the CCTE_Deisenroth_AIME_384WELL assay. It is designed to make measurements of luciferase induction, a form of inducible reporter, as detected with bioluminescence signals by luciferase-coupled ATP quantitation technology.CCTE_Deisenroth_AIME_384WELL_LUC_Active is a component of the CCTE_Deisenroth_AIME_384WELL assay that measures the effect of retroftting the VM7Luc ERTA assay with the Alginate Immobolization of Metabolic Enzymes (AIME) metabolism method. AIME is optimized to impart phase I hepatic metabolism using phenobarbital/beta-naphthoflavone induced hepatic S9 from male Sprague Dawley rats. Parent chemicals are incubated for 2 hours in the AIME assay prior to transfer to the VM7Luc ERTA assay plate. […] This endpoint evaluates reporter induction in metabolism positive mode. Using a type of inducible reporter in VM7Luc cells, gain-of-signal activity can be used to understand changes in the reporter gene as they relate to xenobiotic metabolism and the gene ESR1. This assay endpoint, CCTE_Deisenroth_AIME_384WELL_LUC_Active, was analyzed in the positive analysis fitting direction relative to 17beta-estradiol as the positive control in the ERTA assay. To generalize the intended target to other relatable targets, this assay endpoint is annotated to the nuclear receptor intended target family, where the subfamily is steroidal.
Sequence of Estrogen receptor (Homo sapiens) (P03372 whole entry, looked up): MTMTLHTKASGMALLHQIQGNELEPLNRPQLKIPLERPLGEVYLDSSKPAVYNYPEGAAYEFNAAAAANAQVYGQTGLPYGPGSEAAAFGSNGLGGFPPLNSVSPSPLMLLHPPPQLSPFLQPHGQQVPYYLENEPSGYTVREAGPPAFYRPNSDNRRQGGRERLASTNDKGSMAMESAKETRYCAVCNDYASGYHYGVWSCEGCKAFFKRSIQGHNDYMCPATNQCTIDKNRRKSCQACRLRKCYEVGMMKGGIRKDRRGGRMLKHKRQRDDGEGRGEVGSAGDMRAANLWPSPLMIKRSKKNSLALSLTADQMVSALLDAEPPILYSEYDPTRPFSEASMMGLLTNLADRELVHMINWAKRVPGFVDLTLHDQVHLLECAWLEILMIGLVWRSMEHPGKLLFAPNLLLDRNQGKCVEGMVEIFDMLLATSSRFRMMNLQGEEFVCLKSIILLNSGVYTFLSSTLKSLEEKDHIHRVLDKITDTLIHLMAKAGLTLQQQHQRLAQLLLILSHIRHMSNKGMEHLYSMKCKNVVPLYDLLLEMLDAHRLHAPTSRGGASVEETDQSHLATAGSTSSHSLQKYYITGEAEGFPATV
The AIME procedure consists of a preparative "pre-stamping" step using a barium chloride/poly-L-lysine (PLL) solution followed by "stamping" the lid in alginate-hepatic S9 (metabolism positive) or alginate-water (metabolism negative) to form microspheres. Once stamping is completed, the AIME lids are placed in duplicate microplates (metabolism positive or negative) containing chemical solutions and incubated for two hours to facilitate metabolic reactions. The conditioned medium, containing parent chemical or metabolites, is then transferred to the cell-based VM7Luc Estrogen Receptor Transactivation Assay (ERTA) for 24 hours. A typical experimental design tests a 10-point concentration series (0.002 - 200 uM) for 8 compounds (96-well format)1 or 32 compounds (384-well format)2 in single technical replicate. AIME assay controls include trans-stilbene (bioactivated control) and ethylparaben (bioinactivated control). ERTA assay plate controls include 17-beta estradiol (positive control) and DMSO (solvent control). Experiments typically comprise a minimum of four experimental replicates (n=4).
`CC(C)(C)c1cc(Cc2cc(C(C)(C)C)c(O)c(C(C)(C)C)c2)cc(C(C)(C)C)c1O`: the compound was called inactive. Take `N#Cc1ccccc1O`: the call was inactive.

Regarding `CC(=O)CCC(C)C`, the outcome was inactive. Still for that read-out and setting: to `CCCCOC(=O)C(C)O` (stereo not given) belongs “inactive”; to `CCCCCCCC/C=C\CCCCCCCC(=O)OCC(O)CO` (stereo not given), “inactive”. For the compound `O=C1C=CC(=O)N1c1ccccc1`, the result was inactive. Regarding `O=C(c1ccccc1)c1ccc(O)cc1O`, the half-maximal activity concentration (AC50) is 42.3 µM (active).

For `CCOC(OCC)OCC`, the result was inactive. Still for that read-out and setting: with `OCC1CCCO1` (stereo not given) the entry was “inactive”.

As to `Cc1ccc(O)c(-n2nc3ccccc3n2)c1`, the half-maximal activity concentration (AC50) was 51.3 µM (active).

As a reminder, the AC50 is the concentration giving half of the maximal activity seen.
